As a reminder, the viability is a read-out of living cells in per cent, often relative to untreated cells.

One test in a line: reversal of MRP1-mediated doxorubicin resistance, pilot screen, H69AR cells, doxorubicin co-treatment (AID 601). The following applies: H69AR cells + 2 uM doxorubicin, CellTiter-Glo, 72 h; measured here: viability with 2 uM doxorubicin; at 10 µM; stronger effect = lower value.
Consider `O=C(CSc1nnc(-c2cccnc2)o1)Nc1ccccn1`, for which the viability is 86.5%.
Regarding `CCC1Oc2ccccc2N(CC(=O)Nc2ccc(OC)cc2OC)C1=O` (stereo not given), the viability was found to be 85.3%.
Same read-out and setting: next, `Cc1cccn2c(=O)c3cc(C(=O)N4CCCc5ccccc54)n(C)c3nc12`: 89.2%; `CCN(CC)CCCn1c(=S)[nH]c2cc(Cl)ccc2c1=O`: 90.4%.
Take `CCCCC(=O)NCCNc1nc2c(c(=O)n(C)c(=O)n2C)n1Cc1ccccc1`: the viability came out at 98.7%.
With `O=C(C1CCCCC1)N1CCC(c2nc3c(nnn3Cc3c(F)cccc3Cl)c(=O)[nH]2)CC1`, the viability stood at 22.9%.
Same read-out and setting: the result for `CCOc1ccc(OCC)c(NC(=O)CN2CCN(C(=O)c3ccco3)CC2)c1` reads 30.6%; that for `CN(C)CCCNC(=O)c1ccc(CN(c2ccccc2)S(C)(=O)=O)cc1`, 89%.
For the molecule `Cc1oc(-c2ccc(Cl)cc2)nc1CS(=O)CC(=O)NCCCN(C)C1CCCCC1` (stereo not given), the viability came out at 76.3%.
Still for that read-out and setting: the result for `N#CC1=C(N)OC(c2ccccc2)=C(C#N)C1c1ccc2c(c1)OCO2` (stereo not given) reads 80.6%.
The same measure, in the same setting: the result for `O=C1C(C=NCCCn2ccnc2)=C(O)c2ccccc21` reads 82%; that for `Cc1c(Cl)cccc1N1C(=O)c2ccccc2C1=O`, 108%.
Consider `CN1C(=O)NC(NC(=O)C2CCCCC2)(C(F)(F)F)C1=O` (stereo not given), for which the viability came to 99.8%.
On the same count and under the same terms, next, `CCOC(=O)C1=C(C)Nc2ncnn2C1c1ccccc1F` (stereo not given): 101%.
On the same count and under the same terms, next, `CCC(Oc1ccc2ccccc2c1)C(=O)O` (stereo not given): 81.6%; `C=Cn1c(C(=O)O)cc(CC)c1-c1ccccc1`: 104%.
Consider `CC(=O)N1CCc2cc(S(=O)(=O)NC(C(=O)NCc3ccccc3)C(C)C)ccc21` (stereo not given), for which the viability was found to be 90.1%.
The same measure, in the same setting: the result for `COc1ccccc1CN1CCCC(C(=O)N(C)Cc2ccccc2)C1` (stereo not given) reads 77.4%; that for `CCOC(=O)c1c(N)sn(-c2ccccc2)c1=S`, 90.6%.
Same read-out and setting: next, `Cc1cc(C)c2c(n1)nn1c(N3CCOCC3)cc(C)nc21`: 93.4%; `CC(C)c1cc(C(=O)NCc2ccco2)no1`: 74.5%.
For the molecule `NC(=O)COC(=O)CNC(=O)c1ccc(Cl)cc1`, the viability is 84.7%.
Same read-out and setting: the result for `Cc1cccc(-c2c3c(=O)n(C)c(=O)n(C)c3cn2-c2ccc(O)cc2)c1` reads 93.1%; that for `Cn1c(SC/C=C/c2ccccc2)nnc1-c1cnccn1`, 84%; that for `COc1ccc2nc(N3CCC(C)CC3)c(C#N)cc2c1`, 23%.
In the case of `CC1(C)CC(=O)C(C#N)=C(NCCCO)C1`, the viability was determined as 103%.
With `CCCc1[nH]nc2c1C(c1cccc(OC(=O)c3ccco3)c1)C(C#N)=C(N)O2` (stereo not given), the viability amounted to 94.1%.
On the same count and under the same terms, the result for `CC(=O)N(c1ccc(N(C(C)=O)S(=O)(=O)c2cccs2)cc1)S(=O)(=O)c1cccs1` reads 108%.
Take `O=C(NCCC1=CCCCC1)N[C@@H](Cc1ccccc1)C(=O)O`: the viability was found to be 93.5%.
Still for that read-out and setting: the result for `COc1ccccc1C(=O)n1nc(-c2ccccc2)nc1N` reads 90.5%.
With `O=C(O)COc1ccc2occ(C(=O)c3ccccc3)c2c1`, the viability was found to be 92.9%.
As to `O=C(NCC1CCCO1)C1CCCN(S(=O)(=O)c2cccc3nsnc23)C1` (stereo not given), the viability amounted to 84.2%.
For `CN1CCN(C(c2cccc(C(F)(F)F)c2)c2nnnn2C(C)(C)C)CC1` (stereo not given), the viability was determined as 89.7%.
As to `Nc1nnnn1/N=C/c1ccccc1OCc1ccccc1`, the viability is 87%.
Same read-out and setting: next, `Cc1ccc(C(=O)C2COC(=O)C2)cc1` (stereo not given): 82.2%; `O=C(CSc1nnc(-c2c[nH]c3ccccc23)o1)N(Cc1ccccc1)c1ccc(F)cc1`: 96.6%.
In the case of `CC(C)OC(=O)CSc1nnc(-c2ccc(C(C)(C)C)cc2)n1N`, the viability worked out at 82.8%.
On the same count and under the same terms, the result for `COc1cc(Br)cc(/C=N/c2ncn[nH]2)c1O` reads 104%; that for `CSc1ccccc1N=CC1=C(O)CC(C)(C)CC1=O`, 90.1%.
On the same count and under the same terms, the result for `CC1(C)CC(CCNC(=O)c2ccco2)CC(C)(C)N1` reads 95.8%.

Still in this test, the particulars now being: H69AR cells, CellTiter-Glo, 72 h; compound alone cytotoxicity; at 10 µM.
`O=C(CSc1nnc(-c2cccnc2)o1)Nc1ccccn1`: the viability is 94.4%.
On the same count and under the same terms, next, `CCC1Oc2ccccc2N(CC(=O)Nc2ccc(OC)cc2OC)C1=O` (stereo not given): 100%; `Cc1cccn2c(=O)c3cc(C(=O)N4CCCc5ccccc54)n(C)c3nc12`: 90.2%; `CCN(CC)CCCn1c(=S)[nH]c2cc(Cl)ccc2c1=O`: 97%.
On the same count and under the same terms, the result for `CCCCC(=O)NCCNc1nc2c(c(=O)n(C)c(=O)n2C)n1Cc1ccccc1` reads 94.6%; that for `O=C(C1CCCCC1)N1CCC(c2nc3c(nnn3Cc3c(F)cccc3Cl)c(=O)[nH]2)CC1`, 71.3%; that for `CCOc1ccc(OCC)c(NC(=O)CN2CCN(C(=O)c3ccco3)CC2)c1`, 68.8%.
The same measure, in the same setting: next, `CN(C)CCCNC(=O)c1ccc(CN(c2ccccc2)S(C)(=O)=O)cc1`: 92.1%.
Turning to `Cc1oc(-c2ccc(Cl)cc2)nc1CS(=O)CC(=O)NCCCN(C)C1CCCCC1` (stereo not given), the viability turned out to be 87.1%.
On the same count and under the same terms, the result for `N#CC1=C(N)OC(c2ccccc2)=C(C#N)C1c1ccc2c(c1)OCO2` (stereo not given) reads 93.8%.
As for `O=C1C(C=NCCCn2ccnc2)=C(O)c2ccccc21`, the viability came out at 99.2%.
As for `Cc1c(Cl)cccc1N1C(=O)c2ccccc2C1=O`, the viability was found to be 111%.
The same measure, in the same setting: the result for `CN1C(=O)NC(NC(=O)C2CCCCC2)(C(F)(F)F)C1=O` (stereo not given) reads 106%.
Still for that read-out and setting: the result for `CCOC(=O)C1=C(C)Nc2ncnn2C1c1ccccc1F` (stereo not given) reads 95.6%; that for `CCC(Oc1ccc2ccccc2c1)C(=O)O` (stereo not given), 80.1%; that for `C=Cn1c(C(=O)O)cc(CC)c1-c1ccccc1`, 106%.
Still for that read-out and setting: next, `CC(=O)N1CCc2cc(S(=O)(=O)NC(C(=O)NCc3ccccc3)C(C)C)ccc21` (stereo not given): 102%.
Turning to `COc1ccccc1CN1CCCC(C(=O)N(C)Cc2ccccc2)C1` (stereo not given), the viability turned out to be 81.1%.
Turning to `CCOC(=O)c1c(N)sn(-c2ccccc2)c1=S`, the viability was 85.3%.
Still for that read-out and setting: next, `Cc1cc(C)c2c(n1)nn1c(N3CCOCC3)cc(C)nc21`: 87.1%; `CC(C)c1cc(C(=O)NCc2ccco2)no1`: 80.4%.
Turning to `NC(=O)COC(=O)CNC(=O)c1ccc(Cl)cc1`, the viability was found to be 101%.
On to `Cc1cccc(-c2c3c(=O)n(C)c(=O)n(C)c3cn2-c2ccc(O)cc2)c1`, for which the viability was determined as 86.6%.
Consider `Cn1c(SC/C=C/c2ccccc2)nnc1-c1cnccn1`, for which the viability is 94.3%.
The same measure, in the same setting: the result for `COc1ccc2nc(N3CCC(C)CC3)c(C#N)cc2c1` reads 26.8%.
The same measure, in the same setting: the result for `CC1(C)CC(=O)C(C#N)=C(NCCCO)C1` reads 100%.
Same read-out and setting: next, `CCCc1[nH]nc2c1C(c1cccc(OC(=O)c3ccco3)c1)C(C#N)=C(N)O2` (stereo not given): 95.3%; `CC(=O)N(c1ccc(N(C(C)=O)S(=O)(=O)c2cccs2)cc1)S(=O)(=O)c1cccs1`: 86%; `O=C(NCCC1=CCCCC1)N[C@@H](Cc1ccccc1)C(=O)O`: 108%.
With `COc1ccccc1C(=O)n1nc(-c2ccccc2)nc1N`, the viability amounted to 87.9%.
In the case of `O=C(O)COc1ccc2occ(C(=O)c3ccccc3)c2c1`, the viability was 93.9%.
Turning to `O=C(NCC1CCCO1)C1CCCN(S(=O)(=O)c2cccc3nsnc23)C1` (stereo not given), the viability was 98.5%.
The same measure, in the same setting: next, `CN1CCN(C(c2cccc(C(F)(F)F)c2)c2nnnn2C(C)(C)C)CC1` (stereo not given): 91.5%.
The same measure, in the same setting: next, `Nc1nnnn1/N=C/c1ccccc1OCc1ccccc1`: 95.3%; `Cc1ccc(C(=O)C2COC(=O)C2)cc1` (stereo not given): 85.3%.
With `O=C(CSc1nnc(-c2c[nH]c3ccccc23)o1)N(Cc1ccccc1)c1ccc(F)cc1`, the viability was determined as 82.4%.
On the same count and under the same terms, next, `CC(C)OC(=O)CSc1nnc(-c2ccc(C(C)(C)C)cc2)n1N`: 88.4%; `COc1cc(Br)cc(/C=N/c2ncn[nH]2)c1O`: 86.6%.
The same measure, in the same setting: the result for `CSc1ccccc1N=CC1=C(O)CC(C)(C)CC1=O` reads 89.2%; that for `CC1(C)CC(CCNC(=O)c2ccco2)CC(C)(C)N1`, 98.8%.

(Values after PubChem BioAssay.)
